Among all 5,500 compounds or so, about 2,000 (36%) were called active. Roughly 18% stayed inconclusive and do not appear here. No stated cut-off is given here; in the data, active means normalized growth mostly below about 0.91 (no sharp cut-off); inconclusive means no clear call, values can overlap the other calls; inactive means mostly above about 0.92. This is one part of the list.
Assay: chemical genetic growth profiling, strain panel (AID 1159580);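 further: tested at 20 µM; growth read once vehicle control cultures reached saturation at 30 °C; 1 = growth at the plate median or of vehicle wells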
Conditions: growth OD

Measured: normalized growth

O=c1cc(-c2ccc(O)cc2)oc2cc(O[C@@H]3O[C@H](CO)[C@@H](O)[C@H](O)[C@H]3O[C@@H]3OC[C@](O)(CO)[C@H]3O)cc(O)c12
inactive: S. cerevisiae deletion strains, locus YJR075W, strain HOC1, stronger effect = lower value 1.04 | S. cerevisiae deletion strains, locus YKL009W, strain mrt4, stronger effect = lower value 0.986 | S. cerevisiae deletion strains, locus YKL068W, stronger effect = lower value 0.991 | S. cerevisiae deletion strains, locus YKL085W, strain MDH1 (second series), stronger effect = lower value 0.999 | S. cerevisiae deletion strains, locus YKL085W, strain MDH1, stronger effect = lower value 0.999 | S. cerevisiae deletion strains, locus YKL160W, strain elf1, stronger effect = lower value 1.01 | S. cerevisiae deletion strains, locus YKL190W, strain CNB1, stronger effect = lower value 0.994 | S. cerevisiae deletion strains, locus YKR001C, strain vps1, stronger effect = lower value 0.987 | S. cerevisiae deletion strains, locus YKR026C, strain gcn3, stronger effect = lower value 0.991 | S. cerevisiae deletion strains, locus YKR091W, strain srl3, stronger effect = lower value 1.01 | S. cerevisiae deletion strains, locus YLL001W, strain dnm1, stronger effect = lower value 0.993 | S. cerevisiae deletion strains, locus YLL026W, stronger effect = lower value 0.995 | S. cerevisiae deletion strains, locus YLL041C, strain sdh2, stronger effect = lower value 1 | S. cerevisiae deletion strains, locus YLR027C, strain aat2, stronger effect = lower value 1.01 | S. cerevisiae deletion strains, locus YLR039C, strain RIC1, stronger effect = lower value 1.11 | S. cerevisiae deletion strains, locus YLR058C, strain SHM2, stronger effect = lower value 1.02 | S. cerevisiae deletion strains, locus YLR102C, strain apc9, stronger effect = lower value 0.989 | S. cerevisiae deletion strains, locus YLR113W, strain HOG1, stronger effect = lower value 1.03 | S. cerevisiae deletion strains, locus YLR221C, strain rsa3, stronger effect = lower value 1.01 | S. cerevisiae deletion strains, locus YLR258W, strain gsy2, stronger effect = lower value 0.997 | S. cerevisiae deletion strains, locus YLR262C, strain YPT6 (second series), stronger effect = lower value 0.999 | S. cerevisiae deletion strains, locus YLR262C, strain YPT6, stronger effect = lower value 1.16 | S. cerevisiae deletion strains, locus YLR268W, strain sec22, stronger effect = lower value 0.983 | S. cerevisiae deletion strains, locus YLR320W, strain mms22, stronger effect = lower value 1.02 | S. cerevisiae deletion strains, locus YLR330W, strain CHS5, stronger effect = lower value 1.04 | S. cerevisiae deletion strains, locus YLR342W, strain FKS1 (second series), stronger effect = lower value 0.994 | S. cerevisiae deletion strains, locus YLR342W, strain FKS1, stronger effect = lower value 1.01 | S. cerevisiae deletion strains, locus YLR357W, strain rsc2, stronger effect = lower value 0.979 | S. cerevisiae deletion strains, locus YLR370C, strain arc18, stronger effect = lower value 1 | S. cerevisiae deletion strains, locus YLR371W, strain rom2, stronger effect = lower value 0.985 | S. cerevisiae deletion strains, locus YLR384C, strain iki3, stronger effect = lower value 0.999 | S. cerevisiae deletion strains, locus YLR418C, strain cdc73, stronger effect = lower value 1.06 | S. cerevisiae deletion strains, locus YML016C, strain PPZ1, stronger effect = lower value 1.01 | S. cerevisiae deletion strains, locus YML032C, strain rad52, stronger effect = lower value 1 | S. cerevisiae deletion strains, locus YML120C, strain ndi1, stronger effect = lower value 1.02 | S. cerevisiae deletion strains, locus YML124C, strain tub3, stronger effect = lower value 0.991 | S. cerevisiae deletion strains, locus YMR058W, strain fet3, stronger effect = lower value 1.01 | S. cerevisiae deletion strains, locus YMR078C, strain ctf18, stronger effect = lower value 0.963 | S. cerevisiae deletion strains, locus YMR125W, strain sto1, stronger effect = lower value 0.992 | S. cerevisiae deletion strains, locus YMR129W, stronger effect = lower value 1.01 | S. cerevisiae deletion strains, locus YMR205C, strain PFK2, stronger effect = lower value 1.01 | S. cerevisiae deletion strains, locus YMR223W, strain ubp8, stronger effect = lower value 1.02 | S. cerevisiae deletion strains, locus YMR231W, strain pep5, stronger effect = lower value 0.997 | S. cerevisiae deletion strains, locus YMR263W, strain SAP30, stronger effect = lower value 1.02 | S. cerevisiae deletion strains, locus YMR307W, strain GAS1, stronger effect = lower value 1.04 | S. cerevisiae deletion strains, locus YNL067W, strain RPL9B, stronger effect = lower value 1.02 | S. cerevisiae deletion strains, locus YNL071W, strain lat1, stronger effect = lower value 1.02 | S. cerevisiae deletion strains, locus YNL153C, strain GIM3, stronger effect = lower value 1 | S. cerevisiae deletion strains, locus YNL183C, strain NPR1, stronger effect = lower value 0.979 | S. cerevisiae deletion strains, locus YNL209W, strain ssb2, stronger effect = lower value 1.01 | S. cerevisiae deletion strains, locus YNL233W, strain BNI4, stronger effect = lower value 1.02 | S. cerevisiae deletion strains, locus YNL248C, strain rpa49, stronger effect = lower value 1 | S. cerevisiae deletion strains, locus YNL250W, strain rad50, stronger effect = lower value 1 | S. cerevisiae deletion strains, locus YNL271C, strain bni1, stronger effect = lower value 1.01 | S. cerevisiae deletion strains, locus YNL298W, strain CLA4, stronger effect = lower value 0.994 | S. cerevisiae deletion strains, locus YNL307C, strain MCK1, stronger effect = lower value 0.977 | S. cerevisiae deletion strains, locus YNL322C, strain KRE1 (second series), stronger effect = lower value 0.994 | S. cerevisiae deletion strains, locus YNL322C, strain KRE1, stronger effect = lower value 1.01 | S. cerevisiae deletion strains, locus YNR049C, strain mso1, stronger effect = lower value 0.998 | S. cerevisiae deletion strains, locus YNR052C, strain pop2, stronger effect = lower value 1 | S. cerevisiae deletion strains, locus YOL012C, strain htz1 0.956 | S. cerevisiae deletion strains, locus YOL147C, strain pex11, stronger effect = lower value 0.996 | S. cerevisiae deletion strains, locus YOR001W, strain rrp6, stronger effect = lower value 1.01 | S. cerevisiae deletion strains, locus YOR061W, strain CKA2, stronger effect = lower value 1.02 | S. cerevisiae deletion strains, locus YOR069W, strain VPS5, stronger effect = lower value 1 | S. cerevisiae deletion strains, locus YOR070C, strain gyp1, stronger effect = lower value 1 | S. cerevisiae deletion strains, locus YOR080W, strain dia2, stronger effect = lower value 1 | S. cerevisiae deletion strains, locus YOR083W, strain WHI5, stronger effect = lower value 1.02 | S. cerevisiae deletion strains, locus YOR106W, strain vam3, stronger effect = lower value 1.02 | S. cerevisiae deletion strains, locus YOR136W, strain idh2, stronger effect = lower value 0.974 | S. cerevisiae deletion strains, locus YOR144C, strain elg1, stronger effect = lower value 0.989 | S. cerevisiae deletion strains, locus YOR184W, strain ser1, stronger effect = lower value 1.04 | S. cerevisiae deletion strains, locus YOR231W, strain MKK1, stronger effect = lower value 1.07 | S. cerevisiae deletion strains, locus YOR265W, strain rbl2, stronger effect = lower value 1.01 | S. cerevisiae deletion strains, locus YOR270C, strain vph1, stronger effect = lower value 1.02 | S. cerevisiae deletion strains, locus YOR290C, strain snf2, stronger effect = lower value 0.998 | S. cerevisiae deletion strains, locus YOR316C, strain cot1, stronger effect = lower value 0.992 | S. cerevisiae deletion strains, locus YPL051W, strain arl3, stronger effect = lower value 1 | S. cerevisiae deletion strains, locus YPL055C, strain LGE1, stronger effect = lower value 1.04 | S. cerevisiae deletion strains, locus YPL078C, strain atp4, stronger effect = lower value 0.999 | S. cerevisiae deletion strains, locus YPL106C, strain sse1, stronger effect = lower value 0.997 | S. cerevisiae deletion strains, locus YPL240C, strain hsp82, stronger effect = lower value 1 | S. cerevisiae deletion strains, locus YPL241C, strain CIN2, stronger effect = lower value 1.01 | S. cerevisiae deletion strains, locus YPL256C, strain CLN2, stronger effect = lower value 0.995 | S. cerevisiae deletion strains, locus YPR119W, strain clb2, stronger effect = lower value 0.984 | S. cerevisiae deletion strains, locus YPR141C, strain kar3, stronger effect = lower value 0.999 | S. cerevisiae deletion strains, locus YPR163C, strain tif3, stronger effect = lower value 0.979 | S. cerevisiae deletion strains, locus YPR167C, strain met16, stronger effect = lower value 0.981 | S. cerevisiae deletion strains, strain wtn01, stronger effect = lower value 0.99 | S. cerevisiae strains, strain wild type, stronger effect = lower value 1.01
